In assay [1] the target is Tumor susceptibility gene 101 protein (Homo sapiens) (UniProt Q99816). Briefly: qHTS Assay for Iinhibitors of HIV-1 Budding by Blocking the Interaction of PTAP/TSG101: Hit Validation (AID 651600). Further: nearly all actives have a fitted effect of over 70% in size. Further: potency means the concentration at half of the fitted maximal effect. On activity change, negative = inhibition: on the % scale 0 is the no-effect control and ±100 the full control effect. The method in brief:
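Displacement of a FITC-labeled PTAP-motif peptide (50 nM) from the Tsg101 binding domain (10 uM) was monitored by fluorescence polarization after a 20 min room-temperature incubation.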

In assay [2] the target is Rap guanine nucleotide exchange factor 3 (Homo sapiens) (UniProt O95398). In words: Confirmatory qHTS for antagonist of cAMP-regulated guanine nucleotide exchange factor 3 (EPAC1) (AID 1645880). Further: nearly all actives have a fitted effect of over 55% in size. Further: potency means the concentration at half of the fitted maximal effect.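 On activity, negative = inhibition: plate controls were DMSO only for no effect and full effect of the ATA control for full effect.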 The conditions noted are these: EPAC1 Rap1B-BODIPY-GDP exchange, fluorescence; activity, negative = inhibition: at 115 µM (top of the series). The method in brief:
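Nucleotide exchange uses 100 nM EPAC1, 250 nM RAP1B-BODIPY-GDP and 50 uM GDP, with compounds in a concentration-titration series. After 5 min at room temperature, fluorescence (480 nm ex/540 nm em) is read every 5 min for 30 min. Data are normalized to control ATA and DMSO.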

For assay [3] the target is unchanged. In words: Confirmatory qHTS for agonist of cAMP-regulated guanine nucleotide exchange factor 3 (EPAC1) (AID 1645881). Further: nearly all actives have a fitted effect of over 75% in size. Further: potency means the concentration at half of the fitted maximal effect.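 On activation: EPAC1 catalysed release of BODIPY-GDP from Rap1B seen as fluorescence loss; 100% = effect of cAMP agonist control.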
Assay [4] addresses Rap guanine nucleotide exchange factor 4 (Homo sapiens) (UniProt Q8WZA2). Briefly: Confirmatory qHTS for agonist of cAMP-regulated guanine nucleotide exchange factor 4 (EPAC2) (AID 1645884).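 Further: nucleotide exchange releases bodipy-GDP from Rap1 and this lowers its fluorescence; nearly all actives have a fitted effect of over 65% in size.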 Further: potency means the concentration at half of the fitted maximal effect. On activation: on the % scale 0 is the no-effect control and ±100 the full control effect.
For assay [5] the target is unchanged. In words: Confirmatory qHTS for antagonist of cAMP-regulated guanine nucleotide exchange factor 4 (EPAC2) (AID 1645885). Further: nearly all actives have a fitted effect of over 25% in size. Further: potency means the concentration at half of the fitted maximal effect. On activity change, negative = inhibition: on the % scale 0 is the no-effect control and ±100 the full control effect.
Assay [6] has as its target Rap guanine nucleotide exchange factor 3 (Homo sapiens) (UniProt O95398). In words: Counterscreen qHTS for antagonist of cAMP-regulated guanine nucleotide exchange factor 3 (EPAC1) (AID 1645888).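 Further: fluorescence loss as bound BODIPY-GDP is released from Rap1B; % of control where 0% means no effect.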 The method in brief: (§1)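 Rap1B-BODIPY-GDP 250 nM + GDP 50 uM; cpds 7-pt, final 9.74 nM–152 uM (activator mode) or from 7.32 nM upwards (inhibitor mode); RT; FI 480/540 nm at 5 and 30 min, then ± cAMP, reread.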

For assay [7] the target is unchanged. In words: Counterscreen qHTS for agonist of cAMP-regulated guanine nucleotide exchange factor 3 (EPAC1) (AID 1645889). Further: nearly all actives have a fitted effect of over 40% in size. Further: potency means the concentration at half of the fitted maximal effect. On activation: % of control where 0% means no effect. The method, boiled down: as §1
Assay [8] addresses DNA polymerase eta (Homo sapiens) (UniProt Q9Y253). Briefly: qHTS for Inhibitors of Polymerase Eta: Confirmatory Assay for Cherry-picked Compounds (AID 720502). Further: potency means the concentration at half of the fitted maximal effect. As to conditions: Pol eta primer extension, TAMRA/BHQ fluorescence, 10 min. The method in brief:
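Strand-displacement fluorescence (525 nm excitation, 598 nm emission) was read kinetically at 0 and 10 min after adding 50 nM final TAMRA-reporter/BHQ-2-template substrate. Beforehand, 10 nM Pol eta had been exposed to compound for 15 min at room temperature.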

Results filed as inconclusive are left out. Unmarked numbers belong to inactive results. The list shows a part of the results. Activity calls are given as the source filed them. The call rests on the fitted dose curve; in most records, active means well fitted curve in the direction sought with a large enough effect; inconclusive means small, poorly fitted or top-dose-only effect, or another doubt; inactive means no such curve, though single readings can be large; an effect the other way counts as inactive or inconclusive.

Chain of Tumor susceptibility gene 101 protein (Homo sapiens) (Q99816 whole entry, looked up, the tested form may be a part): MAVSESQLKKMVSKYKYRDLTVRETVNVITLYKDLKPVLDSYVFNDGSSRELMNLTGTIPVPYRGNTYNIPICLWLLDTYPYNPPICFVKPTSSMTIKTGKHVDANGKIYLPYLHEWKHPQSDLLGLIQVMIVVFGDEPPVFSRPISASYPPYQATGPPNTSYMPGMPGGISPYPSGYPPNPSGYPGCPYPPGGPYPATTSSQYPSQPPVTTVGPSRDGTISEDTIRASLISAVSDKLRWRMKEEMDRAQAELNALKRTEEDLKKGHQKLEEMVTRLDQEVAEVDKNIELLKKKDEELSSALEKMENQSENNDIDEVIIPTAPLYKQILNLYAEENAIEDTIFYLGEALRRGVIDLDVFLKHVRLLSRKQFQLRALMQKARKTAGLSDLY
Chain of Rap guanine nucleotide exchange factor 4 (Homo sapiens) (Q8WZA2 whole entry, looked up): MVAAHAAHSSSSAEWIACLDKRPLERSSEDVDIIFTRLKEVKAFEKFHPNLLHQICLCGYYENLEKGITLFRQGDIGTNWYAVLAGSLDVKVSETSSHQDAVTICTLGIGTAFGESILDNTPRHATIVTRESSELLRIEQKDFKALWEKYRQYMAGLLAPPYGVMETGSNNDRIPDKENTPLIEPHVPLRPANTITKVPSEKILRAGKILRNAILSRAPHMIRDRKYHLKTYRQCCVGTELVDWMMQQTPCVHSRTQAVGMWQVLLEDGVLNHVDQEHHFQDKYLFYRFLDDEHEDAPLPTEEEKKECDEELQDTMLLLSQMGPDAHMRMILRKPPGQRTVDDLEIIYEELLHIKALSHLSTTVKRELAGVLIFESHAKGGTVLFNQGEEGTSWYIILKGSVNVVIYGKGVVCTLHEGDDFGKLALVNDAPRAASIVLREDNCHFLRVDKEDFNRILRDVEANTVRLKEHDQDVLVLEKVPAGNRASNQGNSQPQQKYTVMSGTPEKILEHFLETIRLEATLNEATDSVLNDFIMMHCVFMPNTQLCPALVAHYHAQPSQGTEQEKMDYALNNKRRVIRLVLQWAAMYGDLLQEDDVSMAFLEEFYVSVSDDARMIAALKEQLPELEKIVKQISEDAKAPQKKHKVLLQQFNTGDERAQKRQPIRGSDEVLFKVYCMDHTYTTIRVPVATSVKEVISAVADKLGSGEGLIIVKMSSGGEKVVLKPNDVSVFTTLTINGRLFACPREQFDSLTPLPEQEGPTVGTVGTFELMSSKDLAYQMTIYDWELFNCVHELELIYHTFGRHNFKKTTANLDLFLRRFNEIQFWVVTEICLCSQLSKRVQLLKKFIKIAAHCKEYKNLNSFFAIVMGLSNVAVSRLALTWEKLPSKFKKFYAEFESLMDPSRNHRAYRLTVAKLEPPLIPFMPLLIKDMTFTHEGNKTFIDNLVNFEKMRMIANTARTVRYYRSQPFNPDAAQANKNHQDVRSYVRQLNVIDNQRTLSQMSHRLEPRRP
Chain of Rap guanine nucleotide exchange factor 3 (Homo sapiens) (O95398 whole entry, looked up): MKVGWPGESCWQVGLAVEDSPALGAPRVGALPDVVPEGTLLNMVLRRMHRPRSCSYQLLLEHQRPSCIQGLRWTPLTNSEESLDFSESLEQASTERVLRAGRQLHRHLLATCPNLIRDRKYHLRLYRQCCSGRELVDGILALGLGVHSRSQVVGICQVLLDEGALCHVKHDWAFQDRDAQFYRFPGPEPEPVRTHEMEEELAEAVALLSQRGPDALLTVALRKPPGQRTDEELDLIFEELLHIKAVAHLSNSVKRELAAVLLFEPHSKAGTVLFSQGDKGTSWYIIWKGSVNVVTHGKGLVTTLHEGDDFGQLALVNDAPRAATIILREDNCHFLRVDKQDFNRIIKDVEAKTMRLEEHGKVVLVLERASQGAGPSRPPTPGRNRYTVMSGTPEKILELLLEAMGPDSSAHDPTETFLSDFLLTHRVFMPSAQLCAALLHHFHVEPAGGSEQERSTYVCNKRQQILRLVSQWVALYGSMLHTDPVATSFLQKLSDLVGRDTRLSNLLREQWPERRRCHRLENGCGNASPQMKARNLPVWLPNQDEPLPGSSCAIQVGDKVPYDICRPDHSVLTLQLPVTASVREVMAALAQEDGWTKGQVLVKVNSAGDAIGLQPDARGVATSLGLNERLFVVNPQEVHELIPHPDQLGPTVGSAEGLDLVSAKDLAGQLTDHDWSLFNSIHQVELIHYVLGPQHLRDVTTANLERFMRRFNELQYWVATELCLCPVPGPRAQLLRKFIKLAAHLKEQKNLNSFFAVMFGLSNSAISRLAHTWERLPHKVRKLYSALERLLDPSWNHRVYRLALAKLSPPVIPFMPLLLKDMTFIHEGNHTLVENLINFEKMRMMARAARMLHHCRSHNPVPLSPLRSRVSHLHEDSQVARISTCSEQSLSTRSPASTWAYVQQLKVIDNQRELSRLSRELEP
Chain of DNA polymerase eta (Homo sapiens) (Q9Y253 whole entry, looked up): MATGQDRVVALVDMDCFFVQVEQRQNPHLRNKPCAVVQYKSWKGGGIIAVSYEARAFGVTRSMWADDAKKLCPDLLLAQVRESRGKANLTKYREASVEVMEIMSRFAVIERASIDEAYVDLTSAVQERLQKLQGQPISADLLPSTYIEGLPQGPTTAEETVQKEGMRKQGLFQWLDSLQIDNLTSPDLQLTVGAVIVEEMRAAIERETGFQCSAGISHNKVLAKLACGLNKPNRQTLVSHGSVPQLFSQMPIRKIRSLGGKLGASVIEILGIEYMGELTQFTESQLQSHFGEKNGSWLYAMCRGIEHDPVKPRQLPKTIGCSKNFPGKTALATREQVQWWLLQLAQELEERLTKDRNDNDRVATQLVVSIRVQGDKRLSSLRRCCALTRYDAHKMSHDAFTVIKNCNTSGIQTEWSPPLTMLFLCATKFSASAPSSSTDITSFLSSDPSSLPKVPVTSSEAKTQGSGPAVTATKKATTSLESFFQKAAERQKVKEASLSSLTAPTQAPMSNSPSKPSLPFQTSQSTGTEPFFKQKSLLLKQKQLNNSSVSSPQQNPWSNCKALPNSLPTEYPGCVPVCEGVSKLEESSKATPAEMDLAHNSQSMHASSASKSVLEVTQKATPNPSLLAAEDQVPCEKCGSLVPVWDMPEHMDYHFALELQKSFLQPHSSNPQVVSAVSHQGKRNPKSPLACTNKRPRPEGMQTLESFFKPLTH

With `Cc1ccc(-c2cn3nc(-c4ccccc4)c(-c4ccccc4)nc3n2)cc1`, in assay [1], the Potency was 25.9 µM (active). Besides, the Potency entry in assay [2], in assay [3], in assay [4], in assay [5], in assay [6] and in assay [7] was “inactive” throughout.
`Cn1c(=O)c(N)c2c3c(c(Br)ccc31)C(=O)c1ccccc1-2`: the Potency was 1.63 µM (active) in assay [1], 26.9 µM (active) in assay [2] and 26.9 µM (active) in assay [5]. In addition, the Potency entry in assay [3], in assay [4], in assay [6] and in assay [7] was “inactive” each time.
Take `O=[N+]([O-])c1ccc(Sc2cccc[n+]2[O-])c2nonc12`: the Potency is 18.3 µM (active) in assay [1] and 31.6 µM (active) in assay [2]. Further, the Potency result in assay [3] and in assay [5] was “inactive” each time. In addition, the activation was 3.05% [at 17.1 µM, percent relative to cAMP agonist control] in assay [4] and 9.42% [at 30.8 µM] in assay [7]. Also, in assay [6], the activity change, negative = inhibition is -8.92% [at 30.8 µM].
With `Cc1cc2nc3c(=O)n(C4CCCCC4)c(=O)[nH]c3nc2cc1N`, the Potency is 0.651 µM (active) in assay [1], 56.2 µM (active) in assay [3], 56.2 µM (active) in assay [4] and 25.1 µM (active) in assay [7]. Moreover, the Potency result in assay [2], in assay [5] and in assay [6] was “inactive” in each case.
In the case of `O=C1c2cccc3c(O)ccc(c23)C(=O)N1c1ccc(Cl)cc1`, the Potency in assay [1] is 4.11 µM (active); in assay [3] it was 112 µM (active); in assay [4], 112 µM (active); in assay [5], 84.9 µM (active); in assay [7], 39.8 µM (active). Moreover, the Potency result in assay [2] and in assay [6] was “inactive” in each case.
Consider `N=c1c(S(=O)(=O)c2ccc(Br)cc2)cc2c(=O)n3ccccc3nc2n1Cc1ccccc1`, for which the Potency entry in assay [1], in assay [3] and in assay [5] was “inactive” each time. The Potency in assay [2] was 50.1 µM (active). For the same molecule, the activation in assay [4] is -5.31% [at 17.1 µM, percent relative to cAMP agonist control]; in assay [7], 9.82% [at 30.8 µM]. Besides, the activity change, negative = inhibition in assay [6] is -6.58% [at 30.8 µM].
As to `Cc1cc(C=C2C(=O)c3ccccc3C2=O)c(C)n1-c1ccc(Cl)cc1`, the Potency entry in assay [1], in assay [2], in assay [3] and in assay [5] was “inactive” each time. For the same molecule, the activation in assay [4] is 3.84% [at 17.1 µM, percent relative to cAMP agonist control]; in assay [7], 7.12% [at 30.8 µM]. The activity change, negative = inhibition in assay [6] was -26.7% [at 30.8 µM].
Consider `N#CC(C(=O)OC1CCCCC1)c1nc2ccccc2nc1N1CCOCC1` (stereo unspecified), for which the Potency in assay [1] was 10.3 µM (active). Besides, the Potency result in assay [2], in assay [3] and in assay [5] was “inactive” throughout. In addition, the activation in assay [4] was -10.2% [at 17.1 µM, percent relative to cAMP agonist control]; in assay [7], -0.592% [at 30.8 µM]. Moreover, in assay [6], the activity change, negative = inhibition was -21.8% [at 30.8 µM].
`Cc1ccc(C)c2nc3sc(C(=O)N4CCCc5ccccc54)c(N)c3cc12`: the Potency in assay [1] is 20.6 µM (active). Further, the Potency entry in assay [2], in assay [3], in assay [4], in assay [5] and in assay [6] was “inactive” each time.
Turning to `Cc1nc2c(C(=O)NCCC3=CCCCC3)c[nH]n2c(=O)c1Cl`, the Potency in assay [2] was 75.7 µM (active); in assay [5], 6.75 µM (active). Further, the Potency result in assay [3], in assay [4] and in assay [7] was “inactive” in each case.
`Nc1ncc(Br)cc1S(=O)(=O)Nc1cc(C(F)(F)F)cc(C(F)(F)F)c1`: the Potency in assay [2] was 75.7 µM (active). Besides, the Potency entry in assay [3], in assay [4], in assay [5] and in assay [7] was “inactive” in each case.
As to `N#Cc1c(N2CCCCC2)nc(N)c2c(N)nc(SCC(=O)O)cc12`, the Potency in assay [8] is 19 µM (active); in assay [2], 31.6 µM (active). In addition, the Potency entry in assay [3] and in assay [5] was “inactive” in each case. Besides, in assay [4], the activation is 13.6% [at 17.1 µM, percent relative to cAMP agonist control]. In addition, the activity change, negative = inhibition in assay [6] was 35.9% [at 30.8 µM].
In the case of `Cc1ccc(C(=O)NN2C(=O)/C(=C/c3cn(C)c4ccccc34)SC2=S)cc1`, in assay [1], the Potency was 14.6 µM (active). In addition, the Potency result in assay [2], in assay [3], in assay [4], in assay [5] and in assay [6] was “inactive” each time.
Regarding `Cc1ccc(-c2ccc(CCC(=O)O)n2-c2ccc(C(C)C)cc2)cc1`, the Potency in assay [2] is 75.7 µM (active). The Potency result in assay [3], in assay [4], in assay [5] and in assay [7] was “inactive” throughout.
With `COc1ccc2nc3ccccc3nc2c1NC(=O)c1ccc(Cl)cc1Cl`, the Potency entry in assay [1], in assay [2], in assay [5] and in assay [6] was “inactive” in each case. For the same molecule, the Potency in assay [3] and in assay [4] was 100 µM (active) in each case.
Turning to `CN1CCN(C2=CC3=CC(=C(C#N)C#N)CCC3CC2)CC1` (stereo unspecified), the Potency entry in assay [2] is “inactive”. Further, the Potency in assay [3] was 44.7 µM (active); in assay [4], 56.2 µM (active); in assay [5], 6.75 µM (active); in assay [7], 14.1 µM (active).
`CCOc1cc(/C=C(\C#N)C(=O)Nc2cccc(C(=O)O)c2)cc(Br)c1OC(=O)c1ccc(OC)cc1`: the Potency is 42.6 µM (active) in assay [2] and 12 µM (active) in assay [5]. Further, the Potency entry in assay [3], in assay [4] and in assay [7] was “inactive” in each case.
As to `O=C(N/N=C/c1ccccc1Cl)c1[nH]c2ccc(Br)cc2c1-c1ccccc1`, the Potency result in assay [1], in assay [2], in assay [3], in assay [5] and in assay [6] was “inactive” each time. For the same molecule, the Potency in assay [4] is 126 µM (active).
As for `C/C(=N\NC(=O)CC#N)c1cc2ccc(O)cc2oc1=O`, the Potency result in assay [2], in assay [3] and in assay [5] was “inactive” throughout. In addition, the activation in assay [4] was 2.05% [at 17.1 µM, percent relative to cAMP agonist control]; in assay [7], -21% [at 30.8 µM].
Turning to `CCC(Oc1ccccc1)C(=O)Nc1ccccc1N1CCCCC1` (stereo unspecified), the Potency result in assay [2], in assay [3], in assay [4], in assay [5] and in assay [7] was “inactive” each time.

For the origin of these results see PubChem BioAssay (NCATS).
